Compounds without any hit were thinned out: in the full panel of roughly 83,000, 20% have a hit.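 Single-dose data. Exposure time 48 hours. Values below 10 considered active.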
Experiments:
Assay in all cases: NCI-60 one-dose screen, 48 h (100 = growth as untreated, 0 = no growth, -100 = all killed)
Conditions in all cases: 10 µM unless noted
SK-MEL-2 melanoma = test system: SK-MEL-2 melanoma
EKVX NSCLC = test system: EKVX NSCLC
UO-31 renal = test system: UO-31 renal
TK-10 renal = test system: TK-10 renal
ACHN renal = test system: ACHN renal
CAKI-1 renal = test system: CAKI-1 renal
A498 renal = test system: A498 renal
CCRF-CEM leukemia = test system: CCRF-CEM leukemia
SR leukemia = test system: SR leukemia
RPMI-8226 leukemia = test system: RPMI-8226 leukemia
OVCAR-8 ovarian = test system: OVCAR-8 ovarian
OVCAR-5 ovarian = test system: OVCAR-5 ovarian
OVCAR-4 ovarian = test system: OVCAR-4 ovarian
SK-OV-3 ovarian = test system: SK-OV-3 ovarian
IGROV1 ovarian = test system: IGROV1 ovarian
OVCAR-3 ovarian = test system: OVCAR-3 ovarian
HS 578T breast = test system: HS 578T breast
NCI/ADR-RES ovarian = test system: NCI/ADR-RES ovarian
SN12C renal = test system: SN12C renal
MOLT-4 leukemia = test system: MOLT-4 leukemia

Measured: growth

CCOC(=O)c1c(C)[nH]c(C)c1C=O
inactive: SK-MEL-2 melanoma 102% | EKVX NSCLC 102% | UO-31 renal 104% | TK-10 renal 95.9% | ACHN renal 102% | CAKI-1 renal 99.8% | A498 renal 92% | CCRF-CEM leukemia 79.8% | SR leukemia 84.4% | RPMI-8226 leukemia 89.7% | OVCAR-8 ovarian 94.5% | OVCAR-5 ovarian 96.4% | OVCAR-4 ovarian 107% | SK-OV-3 ovarian 94% | IGROV1 ovarian 103% | OVCAR-3 ovarian 112% | HS 578T breast 98.9% | NCI/ADR-RES ovarian 107%

O=C(O)c1ccc([N+](=O)[O-])cc1S(=O)(=O)O
inactive: SK-MEL-2 melanoma 95.9% | SN12C renal 103% | UO-31 renal 102% | TK-10 renal 99.3% | ACHN renal 106% | CAKI-1 renal 110% | A498 renal 108% | CCRF-CEM leukemia 81.2% | MOLT-4 leukemia 105% | SR leukemia 110% | RPMI-8226 leukemia 99.5% | OVCAR-8 ovarian 99.5% | OVCAR-5 ovarian 106% | OVCAR-4 ovarian 116% | SK-OV-3 ovarian 103% | IGROV1 ovarian 108% | OVCAR-3 ovarian 99.4% | HS 578T breast 100% | NCI/ADR-RES ovarian 104%

CN(C)c1ccc(/C=C/C(=O)c2ccc(NC(N)=O)cc2)cc1
inactive: SK-MEL-2 melanoma 103% | EKVX NSCLC 89.3% | UO-31 renal 68.3% | TK-10 renal 97.7% | ACHN renal 103% | CAKI-1 renal 87.8% | A498 renal 115% | CCRF-CEM leukemia 92.8% | MOLT-4 leukemia 91.7% | SR leukemia 61.2% | RPMI-8226 leukemia 63.8% | OVCAR-8 ovarian 94.1% | OVCAR-5 ovarian 99.8% | OVCAR-4 ovarian 94% | SK-OV-3 ovarian 105% | IGROV1 ovarian 99.7% | OVCAR-3 ovarian 109% | NCI/ADR-RES ovarian 102%

C/C(=N\N=C(/C)c1cccc([N+](=O)[O-])c1)c1cccc([N+](=O)[O-])c1
inactive: SK-MEL-2 melanoma 90.8% | SN12C renal 81.7% | UO-31 renal 92.8% | TK-10 renal 90.8% | ACHN renal 99.4% | CAKI-1 renal 99.5% | A498 renal 97.9% | CCRF-CEM leukemia 96.5% | MOLT-4 leukemia 102% | SR leukemia 86.4% | RPMI-8226 leukemia 87.7% | OVCAR-8 ovarian 79.6% | OVCAR-5 ovarian 97.9% | OVCAR-4 ovarian 42.1% | IGROV1 ovarian 104% | OVCAR-3 ovarian 58.1% | HS 578T breast 78.8% | NCI/ADR-RES ovarian 93.9%

Cc1ccc(S(=O)(=O)NC(=O)NCCSSCCNC(=O)NS(=O)(=O)c2ccc(C)cc2)cc1
inactive: SK-MEL-2 melanoma 112% | SN12C renal 100% | UO-31 renal 90.3% | TK-10 renal 102% | ACHN renal 96.2% | CAKI-1 renal 96.5% | A498 renal 93.1% | CCRF-CEM leukemia 99.1% | MOLT-4 leukemia 110% | SR leukemia 107% | RPMI-8226 leukemia 99.8% | OVCAR-8 ovarian 106% | OVCAR-5 ovarian 93.6% | OVCAR-4 ovarian 112% | SK-OV-3 ovarian 116% | IGROV1 ovarian 101% | OVCAR-3 ovarian 109% | HS 578T breast 97.5% | NCI/ADR-RES ovarian 111%

Cc1c(Cl)cccc1N=C=S
inactive: SK-MEL-2 melanoma 99.5% | SN12C renal 99.9% | UO-31 renal 81.1% | TK-10 renal 106% | ACHN renal 99.3% | CAKI-1 renal 88.8% | A498 renal 117% | CCRF-CEM leukemia 94.6% | MOLT-4 leukemia 109% | SR leukemia 108% | RPMI-8226 leukemia 86.3% | OVCAR-8 ovarian 95.6% | OVCAR-5 ovarian 93.1% | OVCAR-4 ovarian 87.4% | SK-OV-3 ovarian 104% | IGROV1 ovarian 108% | OVCAR-3 ovarian 102% | HS 578T breast 109% | NCI/ADR-RES ovarian 89.3%

CC(C)N(CCCC#N)C(C)C
inactive: SK-MEL-2 melanoma 121% | SN12C renal 94% | UO-31 renal 86% | TK-10 renal 104% | ACHN renal 98% | CAKI-1 renal 95.1% | A498 renal 79.4% | CCRF-CEM leukemia 86.9% | MOLT-4 leukemia 112% | SR leukemia 108% | RPMI-8226 leukemia 98.2% | OVCAR-8 ovarian 92.8% | OVCAR-5 ovarian 96.7% | OVCAR-4 ovarian 88.7% | IGROV1 ovarian 103% | OVCAR-3 ovarian 108% | HS 578T breast 86.7% | NCI/ADR-RES ovarian 121%

C1C[S+]2CC[S+]1CC2
inactive: SK-MEL-2 melanoma 101% | SN12C renal 101% | UO-31 renal 106% | TK-10 renal 97.9% | ACHN renal 99.2% | CAKI-1 renal 108% | A498 renal 105% | CCRF-CEM leukemia 89.9% | MOLT-4 leukemia 100% | SR leukemia 101% | RPMI-8226 leukemia 95.1% | OVCAR-8 ovarian 96% | OVCAR-5 ovarian 107% | OVCAR-4 ovarian 115% | SK-OV-3 ovarian 100% | IGROV1 ovarian 106% | OVCAR-3 ovarian 102% | HS 578T breast 108% | NCI/ADR-RES ovarian 99.3%

C=CC1=NC(C)(C)CC(C)O1 (stereo unspecified)
inactive: SK-MEL-2 melanoma 112% | SN12C renal 99.2% | UO-31 renal 111% | TK-10 renal 106% | ACHN renal 101% | CAKI-1 renal 114% | A498 renal 98.3% | CCRF-CEM leukemia 95.7% | MOLT-4 leukemia 98.5% | SR leukemia 113% | RPMI-8226 leukemia 105% | OVCAR-8 ovarian 113% | OVCAR-5 ovarian 104% | OVCAR-4 ovarian 98.6% | SK-OV-3 ovarian 108% | OVCAR-3 ovarian 113% | HS 578T breast 107% | NCI/ADR-RES ovarian 112%
